The results in this text go back to ChEMBL document CHEMBL4296182, “CO-ADD screening of NIH NCI Diversity Set V”.

Each structure is given as a SMILES string. Entries with a potency or affinity are not part of this list.

The first test relates to Klebsiella pneumoniae. The settings on record: Concentration 20 uM; ASSAY_TEST Inhibition of Bacterial Growth; detection method Absorption (OD600); MEDIA CAMHB; plate type 384well; NBS; CORNING #3640; time 18 hr.
Regarding `COc1ccc(NC2=CC(=S)NC(C)(C)C2)cc1`, the Inhibition amounted to 4.99%.

`CC1(c2ccc3ccccc3c2)CCC(=O)O1` (stereo not drawn): the Inhibition worked out at 5.94%.

For `O=C(O)c1nc2nc(Cl)c(Cl)nc2[nH]1`, the Inhibition was determined as 10.97%.

For the molecule `C1=CC2(C=C1)OC21CCC2(C=CC3(C2)OC3C2CCCCC2)CC1` (stereo not drawn), the Inhibition was -0.69%.

For the molecule `O=P(O)(O)c1cc(-c2ccccc2)oc1-c1ccccc1`, the Inhibition is 15.02%.

As to `O=C(O)c1ccccc1C(=O)Nc1ccccc1[N+](=O)[O-]`, the Inhibition is 12.98%.

As for `NC(=O)c1nc2c([nH]c1=O)CCCC2`, the Inhibition is recorded as -0.68%.

For `Cc1n[nH]c2c([N+](=O)[O-])c(=O)[nH]c(=O)n12`, the Inhibition stood at 7.43%.

`Cc1ccncc1C(N)=O`: the Inhibition is given as 14.09%.

Consider `N=C(N)Nc1nc2cc([N+](=O)[O-])ccc2[nH]1`, for which the Inhibition is 26.99%.

Consider `CSC1=NC=C(C#N)C2=NC(c3ccc(Cl)cc3)NN12` (stereo not drawn), for which the Inhibition is on record as 11.21%.

For the molecule `O=C(Nc1cccc(-c2ccccc2)c1)N1CCN(C(=O)Nc2cccc(-c3ccccc3)c2)CC1`, the Inhibition is recorded as 6.58%.

`CCCNC(=O)c1ccccc1C(=O)NC1(C(=O)NCCC)CCCC1`: the Inhibition turned out to be 12.55%.

Take `CC1=NN(c2ccccc2)C(=O)C1C(=S)SC1CC(=O)NC1=O` (stereo not drawn): the Inhibition came to 16.67%.

`CSc1nc(O)c(Nc2cccc(Cl)c2)c(O)n1`: the Inhibition came to 7.49%.

On to `CSc1nc2nc(C(O)c3ccccc3)nc-2c[nH]1` (stereo not drawn), for which the Inhibition stood at 16.25%.

For `S=C(SCc1cc(Cl)cc2c1OCOC2)N1CCSCC1`, the Inhibition is listed as 22.79%.

Consider `CC(=O)O.COc1ccc2nccc(/C=C/c3ccnc4ccc(OC)cc34)c2c1`, for which the Inhibition was found to be 6.2%.

Take `O=C(NC1(N2CCOCC2)CC1)c1ccc(Cl)cc1`: the Inhibition came out at 3.34%.

Consider `O=C(Nc1cccc2c1N(C(=O)c1ccco1)CCC2)c1ccco1`, for which the Inhibition was 13.8%.

Take `CCOC(=O)C1(C#N)C(=O)CS/C1=N/c1ccccc1Cl` (stereo not drawn): the Inhibition stood at 8.87%.

With `NC(CSC1(c2cccc3ccccc23)c2ccccc2-c2ccccc21)C(=O)O` (stereo not drawn), the Inhibition is reported as 13.19%.

Take `CCN(CC)CCNC(=O)C(Cl)=C1C(Cl)=C(Cl)C(Cl)=C1Cl`: the Inhibition is reported as 29.33%.

With `CCC1=C(c2ccc(OC)cc2)CCC(C(=O)O)C1C` (stereo not drawn), the Inhibition was 12.8%.

As to `Cc1ccc(CC#N)c(-c2c(CC#N)ccc(C)c2C)c1C`, the Inhibition is 6.29%.

With `CCOC(=O)c1c(C)nc(C)c(C(=O)OCC)c1-c1cccnc1`, the Inhibition was 5.06%.

For `N=C(N)NC(=N)Nc1ccc(O)cc1`, the Inhibition worked out at 0.41%.

For `CC1(C)N=C(N)N=C(NCCCOc2ccc([N+](=O)[O-])cc2)N1.CCS(=O)(=O)O`, the Inhibition is on record as 18.17%.

With `COc1cccc(OCC(O)CN2CCN(c3ccc(Cl)cc3)CC2)c1` (stereo not drawn), the Inhibition was 0.79%.

Turning to `O=CN/C=C\c1cc(O)ccc1O`, the Inhibition is listed as 6.52%.

As to `CN1CCC(=C2c3ccccc3C(O)c3ccccc32)CC1` (stereo not drawn), the Inhibition is recorded as 2.29%.

As for `Cc1cc(=O)[nH]/c(=N/N=C2/CCCCC2C)[nH]1` (stereo not drawn), the Inhibition is on record as 5.45%.

With `COc1cc(C(=O)OC(C)CN2CCOCC2)cc(OC)c1OC` (stereo not drawn), the Inhibition came out at 16.73%.

`Nc1nc2cc([N+](=O)[O-])ccc2[nH]1`: the Inhibition is recorded as 4.78%.

Take `COc1cc2c(=O)n3c4c(cccc4c2cc1OC)CC3`: the Inhibition is recorded as 1.26%.

Take `Nc1nc(N)nc(-c2ccccc2-c2nc(N)nc(N)n2)n1`: the Inhibition came to 13.54%.

For `O=C1c2cccc(Sc3ccccc3)c2C(=O)c2c(Sc3ccccc3)cccc21`, the Inhibition is listed as 3.23%.

For `O=S(=O)(O)c1ccc2c(c1)C(C(Cl)(Cl)Cl)OC(C(Cl)(Cl)Cl)O2` (stereo not drawn), the Inhibition was found to be 1.9%.

In the case of `CC1=C(C(N)=O)S(=O)(=O)c2ccccc21`, the Inhibition is 8.77%.

The test system of the next test is Candida albicans. As to conditions: 20 µM.
`COc1ccc(NC2=CC(=S)NC(C)(C)C2)cc1`: the Inhibition came to 2.09%.

Regarding `CC1(c2ccc3ccccc3c2)CCC(=O)O1` (stereo not drawn), the Inhibition stood at 2.15%.

With `O=C(O)c1nc2nc(Cl)c(Cl)nc2[nH]1`, the Inhibition came out at 3.92%.

For the molecule `C1=CC2(C=C1)OC21CCC2(C=CC3(C2)OC3C2CCCCC2)CC1` (stereo not drawn), the Inhibition amounted to 1.23%.

As for `O=P(O)(O)c1cc(-c2ccccc2)oc1-c1ccccc1`, the Inhibition is 5.26%.

Take `O=C(O)c1ccccc1C(=O)Nc1ccccc1[N+](=O)[O-]`: the Inhibition was 4.76%.

As to `NC(=O)c1nc2c([nH]c1=O)CCCC2`, the Inhibition was -0.94%.

With `Cc1n[nH]c2c([N+](=O)[O-])c(=O)[nH]c(=O)n12`, the Inhibition worked out at 0.29%.

For the molecule `Cc1ccncc1C(N)=O`, the Inhibition was determined as 1.98%.

With `N=C(N)Nc1nc2cc([N+](=O)[O-])ccc2[nH]1`, the Inhibition is -2.1%.

In the case of `CSC1=NC=C(C#N)C2=NC(c3ccc(Cl)cc3)NN12` (stereo not drawn), the Inhibition worked out at 1.44%.

On to `O=C(Nc1cccc(-c2ccccc2)c1)N1CCN(C(=O)Nc2cccc(-c3ccccc3)c2)CC1`, for which the Inhibition is -1.22%.

As to `CCCNC(=O)c1ccccc1C(=O)NC1(C(=O)NCCC)CCCC1`, the Inhibition is -0.46%.

With `CC1=NN(c2ccccc2)C(=O)C1C(=S)SC1CC(=O)NC1=O` (stereo not drawn), the Inhibition turned out to be 6.57%.

As to `CSc1nc(O)c(Nc2cccc(Cl)c2)c(O)n1`, the Inhibition came out at 0%.

`CSc1nc2nc(C(O)c3ccccc3)nc-2c[nH]1` (stereo not drawn): the Inhibition was determined as 8.94%.

`S=C(SCc1cc(Cl)cc2c1OCOC2)N1CCSCC1`: the Inhibition is 13.5%.

With `CC(=O)O.COc1ccc2nccc(/C=C/c3ccnc4ccc(OC)cc34)c2c1`, the Inhibition turned out to be 5.73%.

For `O=C(NC1(N2CCOCC2)CC1)c1ccc(Cl)cc1`, the Inhibition is 2.83%.

For the molecule `O=C(Nc1cccc2c1N(C(=O)c1ccco1)CCC2)c1ccco1`, the Inhibition was -1.4%.

With `CCOC(=O)C1(C#N)C(=O)CS/C1=N/c1ccccc1Cl` (stereo not drawn), the Inhibition turned out to be 1.9%.

With `NC(CSC1(c2cccc3ccccc23)c2ccccc2-c2ccccc21)C(=O)O` (stereo not drawn), the Inhibition worked out at 7.56%.

For `CCN(CC)CCNC(=O)C(Cl)=C1C(Cl)=C(Cl)C(Cl)=C1Cl`, the Inhibition was 1.86%.

As to `CCC1=C(c2ccc(OC)cc2)CCC(C(=O)O)C1C` (stereo not drawn), the Inhibition turned out to be 12.4%.

Regarding `Cc1ccc(CC#N)c(-c2c(CC#N)ccc(C)c2C)c1C`, the Inhibition stood at 3.94%.

Consider `CCOC(=O)c1c(C)nc(C)c(C(=O)OCC)c1-c1cccnc1`, for which the Inhibition was 0.35%.

As to `N=C(N)NC(=N)Nc1ccc(O)cc1`, the Inhibition came to 0.07%.

Turning to `CC1(C)N=C(N)N=C(NCCCOc2ccc([N+](=O)[O-])cc2)N1.CCS(=O)(=O)O`, the Inhibition was -1.81%.

As to `COc1cccc(OCC(O)CN2CCN(c3ccc(Cl)cc3)CC2)c1` (stereo not drawn), the Inhibition was 0.05%.

For `O=CN/C=C\c1cc(O)ccc1O`, the Inhibition stood at 4.27%.

`CN1CCC(=C2c3ccccc3C(O)c3ccccc32)CC1` (stereo not drawn): the Inhibition was 0.03%.

Regarding `Cc1cc(=O)[nH]/c(=N/N=C2/CCCCC2C)[nH]1` (stereo not drawn), the Inhibition was -3.38%.

Consider `COc1cc(C(=O)OC(C)CN2CCOCC2)cc(OC)c1OC` (stereo not drawn), for which the Inhibition is -2.91%.

On to `Nc1nc2cc([N+](=O)[O-])ccc2[nH]1`, for which the Inhibition was 0.21%.

For the molecule `COc1cc2c(=O)n3c4c(cccc4c2cc1OC)CC3`, the Inhibition came out at 1.37%.

Regarding `Nc1nc(N)nc(-c2ccccc2-c2nc(N)nc(N)n2)n1`, the Inhibition was 6.82%.

Turning to `O=C1c2cccc(Sc3ccccc3)c2C(=O)c2c(Sc3ccccc3)cccc21`, the Inhibition turned out to be 0.05%.

For `O=S(=O)(O)c1ccc2c(c1)C(C(Cl)(Cl)Cl)OC(C(Cl)(Cl)Cl)O2` (stereo not drawn), the Inhibition is -0.48%.

Take `CC1=C(C(N)=O)S(=O)(=O)c2ccccc21`: the Inhibition worked out at 2.88%.
